Structures are written as SMILES.

Test system in the first assay: not listed separately
The experiment in a line: viability profiling in RPMI8226 myeloma cells – cell-based, resazurin fluorescence, basal, 24 h, PK04 Diversity Set, profiling panel (AID 1180).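 Note: RPMI8826 multiple myeloma cell line at 5000 cells per well; test concentration not given here.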 The following applies: higher = more signal.
In the case of `CC(CCN1CCCCc2nc(C)c(C)cc21)=NOC[C@@H](O)COCc1ccco1`, the z-score was -0.688.
The same measure, in the same setting: then `CCOC(=O)[C@H](Cc1ccccc1)NC(=O)CCC1CC(OC(=O)NCc2cccc3ccccc23)CC2(CCCC(COC(=O)NCc3cccc(C(F)(F)F)c3)O2)O1` (stereo not given in full), with -0.573; and `CCOC(=O)[C@H](CC(C)C)NC(=O)CCC1CC(OC(=O)NCCc2ccc(F)cc2)CC2(CCCC(COC(=O)NCCOc3ccccc3)O2)O1` (stereo not given in full), with 0.161.
In the case of `COC(=O)[C@H]1[C@@H](O)[C@@]2(O)c3ccccc3O[C@@]2(c2ccccc2)[C@@H]1c1ccccc1`, the z-score is -0.857.
With `C#CCCCON=C1C[C@@H](O)[C@@H](O)[C@@H]2[C@@H]3C(=O)N(C(C)(C)C)C(=O)[C@@H]3CC[C@H]12`, the z-score was -0.0553.
On the same count and under the same terms, then `CO[C@@H]1C=CCC(=O)N[C@@H](C)C(=O)OC[C@@H](OC)[C@H](C)CCCC(=O)OC[C@H]1C`, with 1.58; and `CON=C[C@@H](C)[C@H](OCc1ccccc1)C(C)C`, with -0.32; and `Cc1ccc(S(=O)(=O)n2c3ccccc3c3nnc(C(=O)c4ccccc4)nc32)cc1`, with -0.222.
On the same count and under the same terms, then `CC(C)CON=C1C[C@@H](O)[C@@H](O)[C@@H]2[C@@H]3C(=O)N(C4CCCCC4)C(=O)[C@@H]3CC[C@H]12`, with -0.365.
`CO[C@@H]1COC(=O)CC=C[C@@H](C)[C@H](OC)COC(=O)[C@@H](C)COC(=O)CC=C[C@H]1C` registered a z-score of 0.151.
Still for that read-out and setting: then `COC(=O)CC=C[C@@H](C)[C@@H](C=NO[C@@H](C)c1cn([C@H](CO)Cc2ccccc2)nn1)OC`, with -0.514; and `COC(=O)CC=C[C@@H](C)[C@@H](C=NOC[C@@H](O)[C@H]1O[C@@H]2OC(C)(C)O[C@@H]2[C@H]1O)NS(=O)(=O)c1ccc(C)cc1`, with -0.609; and `COc1ccc(O[C@H]2C=C[C@@H](c3ccccc3)O[C@@H]2COC(=O)CCC(C)=NOC(C)CN2CCCc3nc(C)c(C)cc32)cc1` (stereo not given in full), with 0.757.
Still for that read-out and setting: next, `CCOC(=O)NN=C1C[C@@H](O)[C@@H](O)[C@@H]2[C@@H]3C(=O)N(Cc4ccc5c(c4)OCO5)C(=O)[C@@H]3CC[C@H]12`: 0.3.
As to `CC(C)=NO[C@H](C)c1cn([C@H](CO)Cc2ccccc2)nn1`, the z-score was determined as 0.672.
Same read-out and setting: next, `CCOC(=O)[C@H](CC(C)C)NC(=O)CCC1CC(OC(=O)NCc2cccc3ccccc23)CC2(CCCC(COC(=O)NCCOc3ccccc3)O2)O1` (stereo not given in full): 1.57; `CC(C)[C@@H](OCc1ccccc1)[C@H](C)C=NOC[C@@H](O)COCc1ccco1`: -0.885.
Still for that read-out and setting: then `CCOC(=O)[C@H](CC(C)C)NC(=O)CCC1CC(OC(=O)NCc2cccc3ccccc23)CC2(CCCC(COC(=O)NCCOC)O2)O1` (stereo not given in full), with 0.986; and `CON=C1[C@H]2CCn3c(=O)n(-c4ccccc4)c(=O)n3[C@H]2[C@H](O)[C@@H]2O[C@H]12`, with 0.116; and `CO[C@@H]1COC(=O)CC=C[C@@H](C)[C@@H]2C=C[C@H](O)[C@@H](COC(=O)CC=C[C@H]1C)O2`, with 0.366.
Still for that read-out and setting: next, `COC(=O)[C@@H]1CC[C@H](C)[C@@H](c2ccc(C)cc2)N1C(=O)c1ccc(C=NOCC[C@@H]2C=C[C@H](OC(C)=O)[C@@H](COC(C)=O)O2)cc1`: -0.337.
As for `CCOC(=O)CCN1C(=O)[C@H]2[C@H]3[C@H](O)[C@H](O)CC(=NOCc4ccccc4)[C@H]3CC[C@H]2C1=O`, the z-score was -0.775.
Same read-out and setting: next, `CCOC(=O)NN=C1C[C@@H](O)[C@@H](O)[C@@H]2[C@@H]3C(=O)N(c4cccc(Oc5ccccc5)c4)C(=O)[C@@H]3CC[C@H]12`: 0.529.
Still for that read-out and setting: then `COC(=O)CC=C[C@@H](C)[C@@H](C=NOC(C)CN1CCCc2nc(C)c(C)cc21)OC` (stereo not given in full), with -1.26.

The target of the next assay is E3 ubiquitin-protein ligase XIAP (Homo sapiens) (UniProt P98170). The experiment in a line: small molecules binding XIAP protein – biophysical, small-molecule microarray, fluorescence 635 nm, primary screen (AID 1181).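 Note: score merges 667 nm emission and signal to noise over triplicate slides.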 The following applies: higher = more signal.
E3 ubiquitin-protein ligase XIAP (Homo sapiens), sequence (P98170 whole entry, looked up): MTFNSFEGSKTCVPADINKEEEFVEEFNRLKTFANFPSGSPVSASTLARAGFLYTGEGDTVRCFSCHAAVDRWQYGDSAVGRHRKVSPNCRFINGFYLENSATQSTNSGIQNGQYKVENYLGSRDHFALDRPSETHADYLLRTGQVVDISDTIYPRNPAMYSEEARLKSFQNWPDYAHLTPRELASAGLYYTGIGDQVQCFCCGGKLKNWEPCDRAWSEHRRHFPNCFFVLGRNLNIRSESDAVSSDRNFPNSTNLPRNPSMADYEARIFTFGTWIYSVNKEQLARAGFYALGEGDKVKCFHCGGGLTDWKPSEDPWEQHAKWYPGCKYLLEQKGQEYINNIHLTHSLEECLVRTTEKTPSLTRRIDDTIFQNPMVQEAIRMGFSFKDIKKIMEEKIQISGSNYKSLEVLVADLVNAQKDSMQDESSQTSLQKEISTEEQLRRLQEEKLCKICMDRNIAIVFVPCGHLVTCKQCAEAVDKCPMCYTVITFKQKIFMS
`C[C@@H]1NC(=O)[C@@H](C)COC(=O)[C@H](C)NC(=O)[C@@H](C)COC1=O` gave a composite z-score of 0.0714.
Still for that read-out and setting: then `C[n+]1ccc(-c2ccc(CO)cc2)cc1`, with 0.433.
On the same count and under the same terms, then `O=C1C[C@@H](O)[C@@H](O)[C@@H]2[C@@H]3C(=O)N(C[C@@H]4CCCO4)C(=O)[C@@H]3CC[C@H]12`, with -0.28.
On the same count and under the same terms, next, `CCN1C(=O)[C@@H]2[C@H]3C(=CC[C@@H]2C1=O)C1(OCCCO1)[C@H]1O[C@H]1[C@H]3O`: -0.141.
`COC(=O)C=CCCc1coc(C=CCNC(=O)OC)n1` had a composite z-score of 0.249.
On the same count and under the same terms, then `COC(=O)CC=C[C@@H](C)[C@@H](C=NO[C@@H](C)c1cn([C@H](CO)Cc2ccccc2)nn1)NS(=O)(=O)c1ccc(C)cc1`, with -0.349; and `O=C(NN=C1C[C@@H](O)[C@@H](O)[C@@H]2[C@@H]3C(=O)N(C[C@@H]4CCCO4)C(=O)[C@@H]3CC[C@@H]12)OCc1ccccc1`, with 0.0623; and `CCOC(=O)C1=NO[C@@]2(C=C(Br)C3(OCCCO3)[C@H]3O[C@H]32)C1`, with 0.0657.
On the same count and under the same terms, then `COCCNC(=O)OCC1CCCC2(CC(OC(=O)NCc3ccc4c(c3)OCO4)CC(CCC(=O)N[C@@H](C)C(=O)OC)O2)O1` (stereo not given in full), with -0.173.
On the same count and under the same terms, next, `COc1ccc(COC(=O)NN=C2C[C@@H](O)[C@@H](O)[C@@H]3[C@@H]4C(=O)N(c5ccc(F)cc5F)C(=O)[C@@H]4CC[C@H]23)cc1`: 0.0674; `CC(CCN1CCCc2nc(C)c(C)cc21)=NOC(C)CN1CCCCc2nc(C)c(C)cc21` (stereo not given): 0.593.
On to `COC(=O)CC=C[C@@H](C)[C@@H](C=NOCC[C@@H]1C=C[C@H](OC(C)=O)[C@@H](COC(C)=O)O1)OC`, for which the composite z-score is 0.0506.
Same read-out and setting: next, `CC(CCN1CCCCc2nc(C)c(C)cc21)=NOC[C@@H](O)COCc1ccco1`: 0.0251; `CCOC(=O)[C@H](Cc1ccccc1)NC(=O)CCC1CC(OC(=O)NCc2cccc3ccccc23)CC2(CCCC(COC(=O)NCc3cccc(C(F)(F)F)c3)O2)O1` (stereo not given in full): 0.158.
Same read-out and setting: next, `CCOC(=O)[C@H](CC(C)C)NC(=O)CCC1CC(OC(=O)NCCc2ccc(F)cc2)CC2(CCCC(COC(=O)NCCOc3ccccc3)O2)O1` (stereo not given in full): -0.214; `COC(=O)[C@H]1[C@@H](O)[C@@]2(O)c3ccccc3O[C@@]2(c2ccccc2)[C@@H]1c1ccccc1`: -0.173; `C#CCCCON=C1C[C@@H](O)[C@@H](O)[C@@H]2[C@@H]3C(=O)N(C(C)(C)C)C(=O)[C@@H]3CC[C@H]12`: -0.0849.
Same read-out and setting: next, `CO[C@@H]1C=CCC(=O)N[C@@H](C)C(=O)OC[C@@H](OC)[C@H](C)CCCC(=O)OC[C@H]1C`: -0.269.
Turning to `CON=C[C@@H](C)[C@H](OCc1ccccc1)C(C)C`, the composite z-score is -0.409.
Same read-out and setting: next, `Cc1ccc(S(=O)(=O)n2c3ccccc3c3nnc(C(=O)c4ccccc4)nc32)cc1`: -0.256; `CC(C)CON=C1C[C@@H](O)[C@@H](O)[C@@H]2[C@@H]3C(=O)N(C4CCCCC4)C(=O)[C@@H]3CC[C@H]12`: 0.224.
The same measure, in the same setting: next, `CO[C@@H]1COC(=O)CC=C[C@@H](C)[C@H](OC)COC(=O)[C@@H](C)COC(=O)CC=C[C@H]1C`: -0.0264.
Still for that read-out and setting: next, `COC(=O)CC=C[C@@H](C)[C@@H](C=NO[C@@H](C)c1cn([C@H](CO)Cc2ccccc2)nn1)OC`: -0.139; `COC(=O)CC=C[C@@H](C)[C@@H](C=NOC[C@@H](O)[C@H]1O[C@@H]2OC(C)(C)O[C@@H]2[C@H]1O)NS(=O)(=O)c1ccc(C)cc1`: -0.0445.
Regarding `COc1ccc(O[C@H]2C=C[C@@H](c3ccccc3)O[C@@H]2COC(=O)CCC(C)=NOC(C)CN2CCCc3nc(C)c(C)cc32)cc1` (stereo not given in full), the composite z-score was -0.127.
Still for that read-out and setting: then `CCOC(=O)NN=C1C[C@@H](O)[C@@H](O)[C@@H]2[C@@H]3C(=O)N(Cc4ccc5c(c4)OCO5)C(=O)[C@@H]3CC[C@H]12`, with -0.0294; and `CC(C)=NO[C@H](C)c1cn([C@H](CO)Cc2ccccc2)nn1`, with -0.0538; and `CCOC(=O)[C@H](CC(C)C)NC(=O)CCC1CC(OC(=O)NCc2cccc3ccccc23)CC2(CCCC(COC(=O)NCCOc3ccccc3)O2)O1` (stereo not given in full), with -0.142.
The same measure, in the same setting: then `CC(C)[C@@H](OCc1ccccc1)[C@H](C)C=NOC[C@@H](O)COCc1ccco1`, with -0.0172.
Same read-out and setting: then `CCOC(=O)[C@H](CC(C)C)NC(=O)CCC1CC(OC(=O)NCc2cccc3ccccc23)CC2(CCCC(COC(=O)NCCOC)O2)O1` (stereo not given in full), with 0.0589; and `CON=C1[C@H]2CCn3c(=O)n(-c4ccccc4)c(=O)n3[C@H]2[C@H](O)[C@@H]2O[C@H]12`, with 0.0159.
Take `CO[C@@H]1COC(=O)CC=C[C@@H](C)[C@@H]2C=C[C@H](O)[C@@H](COC(=O)CC=C[C@H]1C)O2`: the composite z-score came out at 0.0177.
On the same count and under the same terms, then `COC(=O)[C@@H]1CC[C@H](C)[C@@H](c2ccc(C)cc2)N1C(=O)c1ccc(C=NOCC[C@@H]2C=C[C@H](OC(C)=O)[C@@H](COC(C)=O)O2)cc1`, with -0.291; and `CCOC(=O)CCN1C(=O)[C@H]2[C@H]3[C@H](O)[C@H](O)CC(=NOCc4ccccc4)[C@H]3CC[C@H]2C1=O`, with 0.012; and `CCOC(=O)NN=C1C[C@@H](O)[C@@H](O)[C@@H]2[C@@H]3C(=O)N(c4cccc(Oc5ccccc5)c4)C(=O)[C@@H]3CC[C@H]12`, with -0.106.
In turn, `COC(=O)CC=C[C@@H](C)[C@@H](C=NOC(C)CN1CCCc2nc(C)c(C)cc21)OC` (stereo not given in full) came in with a composite z-score of 0.137.
